Drawing on PubChem BioAssay (NCI), this text covers growth for eleven compounds.

The panel holds about 83,000 compounds, 20% with a hit somewhere; the sample as a whole holds those more often.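 The endpoint reported here, percent growth, reads 100 for growth as untreated, 0 for no net growth and -100 for all cells dead.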 A number with no mark means an inactive call. Calls of active or inactive are those of the source. The calls were made as follows: active = growth percent below 10; inactive = the rest.

The assay deals with HCT-116 colon. The assay is described as follows: NCI-60 one-dose screen, 48 h (100 = growth as untreated, 0 = no growth, -100 = all killed). To be noted: 10 µM unless noted.
For `COc1cccc(-c2nn(-c3ccccc3)cc2-c2ccnc(NCCCN)c2)c1`, the growth is 45.1%.

On to `Cn1cnc2c1c(=O)n(CCC(=O)Nc1ccc(F)cc1)c(=O)n2C`, for which the growth is 86.5%.

With `C=C(C)[C@@H]1CC[C@]2(C=O)CC[C@]3(C)[C@H](CC[C@@H]4[C@@]5(C)C/C(=C/c6cccnc6)C(=O)C(C)(C)[C@@H]5CC[C@]43C)[C@@H]12`, the growth is 43.8%.

Turning to `CN(C)c1cccc2[nH]c(-c3[nH]ncc3Nc3ccnc(N)n3)nc12`, the growth is -40.8% (active).

For the compound `O=Cc1nc2ccccc2[nH]1`, the growth was 88.5%.

For the compound `COc1cc2nc(Cl)nc(Nc3cccc(C(=O)/C=C/c4ccc(Br)cc4)c3)c2cc1OC`, the growth was 15.8%.

Turning to `CC[C@H](CC[C@@H](C)[C@H]1CC[C@H]2[C@@H]3/C(=C/c4cccnc4)C(=O)C4=CC(=O)CC[C@]4(C)[C@H]3CC[C@]12C)C(C)C`, the growth is 61.9%.

For `C=C(C)[C@@H]1CC[C@]2(c3nnc(-c4ccncc4)o3)CC[C@]3(C)[C@H](CC[C@@H]4[C@@]5(C)CCC(=O)NC(C)(C)[C@@H]5CC[C@]43C)[C@@H]12`, the growth was 88.8%.

`COc1cc(NC(C)CN(CC(C)C)C(C)C)c2ncccc2c1` (stereo unspecified): the growth is 88.6%.

Take `Nc1c2c(nc3ccc(Cl)cc13)CC(c1ccccc1)CC2=O` (stereo unspecified): the growth was 20.3%.

In the case of `COC(=O)[C@]12CC[C@@H](C)[C@H](C)[C@@H]1C1=CC[C@@H]3[C@@]4(C)C[C@@H](O)[C@H](O)[C@@](C)(CO)C4=CC[C@@]3(C)[C@]1(C)CC2`, the growth was -37.5% (active).
